Our source for the outcome values is PubChem BioAssay AID492996 (Johns Hopkins Ion Channel Center, 2010).

The assay deals with Short transient receptor potential channel 4 (Mus musculus) (UniProt Q9QUQ5). Briefly: TRPC4 inhibition under acetylcholine activation, SAR follow-up, cell-based, acetylcholine stimulus, HEK293 TRPC4, Fluo-4 (AID 492996).

Each structure is given as a SMILES string. Results with a measured potency or affinity are listed apart. The source made the active and inactive calls.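 Rule for the calls: active = peak inhibition of the TRPC4 channel signal over 30% at some dose, with a fitted dose response curve; inactive = no inhibition or no dose response curve.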

Sequence of Short transient receptor potential channel 4 (Mus musculus) (Q9QUQ5 whole entry, looked up): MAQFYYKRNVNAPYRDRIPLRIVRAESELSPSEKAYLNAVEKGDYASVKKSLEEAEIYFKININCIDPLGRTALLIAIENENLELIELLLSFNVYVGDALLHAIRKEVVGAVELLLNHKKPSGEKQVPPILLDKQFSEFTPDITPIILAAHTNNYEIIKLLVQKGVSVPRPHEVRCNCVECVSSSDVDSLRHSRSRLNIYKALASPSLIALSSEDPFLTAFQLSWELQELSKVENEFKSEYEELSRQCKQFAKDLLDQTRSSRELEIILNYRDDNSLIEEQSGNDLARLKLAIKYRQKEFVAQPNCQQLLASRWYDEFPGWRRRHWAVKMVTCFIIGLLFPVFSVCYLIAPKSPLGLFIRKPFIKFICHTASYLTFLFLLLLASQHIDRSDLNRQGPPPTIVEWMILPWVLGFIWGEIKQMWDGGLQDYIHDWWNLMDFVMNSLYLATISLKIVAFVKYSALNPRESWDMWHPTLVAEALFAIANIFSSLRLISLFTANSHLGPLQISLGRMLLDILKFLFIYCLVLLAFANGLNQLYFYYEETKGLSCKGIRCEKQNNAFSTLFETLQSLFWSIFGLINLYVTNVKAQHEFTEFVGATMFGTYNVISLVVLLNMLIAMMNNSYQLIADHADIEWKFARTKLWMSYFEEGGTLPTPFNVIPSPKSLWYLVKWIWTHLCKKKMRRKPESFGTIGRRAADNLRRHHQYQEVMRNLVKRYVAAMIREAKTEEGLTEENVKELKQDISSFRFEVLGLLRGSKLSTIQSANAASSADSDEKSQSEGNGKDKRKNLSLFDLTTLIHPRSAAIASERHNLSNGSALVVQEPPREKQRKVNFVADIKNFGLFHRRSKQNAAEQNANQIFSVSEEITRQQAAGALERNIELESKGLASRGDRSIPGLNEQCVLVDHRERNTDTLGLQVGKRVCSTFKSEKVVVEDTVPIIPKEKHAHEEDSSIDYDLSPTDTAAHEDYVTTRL

In the case of `Cc1cc(N2CCNCC2)nc2ccccc12`, the compound was classed as inactive.
